Reference: PubChem BioAssay
Activity calls are given as the source filed them. Unless noted, how the calls were made is not given here.

Key:
[1] = compound effects on lung adenocarcinoma cell viability – A549, calcein-AM fluorescence, 48 h, basal, profiling panel (AID 1162); details: higher = more signal; further: test concentration not given here
[2] = compound effects on differentiated 3T3-L1 adipocyte viability – cell-based, 3T3-L1 adipocytes, calcein-AM fluorescence, 48 h, basal, profiling panel (AID 1163); details: 3T3-L1 adipocytes viability, higher = more signal; further: test concentration not given here
[3] = compound effects on hepatocellular carcinoma cell viability – HepG2, calcein-AM fluorescence, 48 h, basal, profiling panel (AID 1164); details: higher = more signal; further: test concentration not given here
[4] = compound effects on multiple myeloma cell viability – MM1S, calcein-AM fluorescence, 48 h, basal, profiling panel (AID 1165); details: higher = more signal;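 further: viability of MM1S multiple myeloma cells under basal unstimulated conditions; test concentration not given here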
[5] = calcein-AM signal in unstimulated myeloma cells – cell-based, calcein-AM fluorescence, 48 h, PK04 Diversity Set, profiling panel (AID 1166); details: RPMI8226 myeloma viability, higher = more signal;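 further: cells grown under basal conditions without added stimulus; test concentration not given here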
[6] = JC-1 mitochondrial signal, unstimulated HepG2 cells – cell-based, JC-1 fluorescence, 24 h, 100 nL compound, profiling panel (AID 1167); details: HepG2 mitochondrial potential, higher = more signal; further: test concentration not given here
[7] = JC-1 mitochondrial signal, unstimulated adipocytes – cell-based, JC-1 fluorescence, 3T3-L1 adipocytes, 24 h, 100 nL compound, profiling panel (AID 1168); details: JC-1 mitochondrial fluorescence, higher = more signal, called active from +8 up or from −8 down; further: test concentration not given here
[8] = JC-1 mitochondrial signal, unstimulated myeloma cells – cell-based, JC-1 fluorescence, RPMI8226, 24 h, 100 nL compound, profiling panel (AID 1169); details: JC-1 mitochondrial potential fluorescence, higher = more signal; further: test concentration not given here
[9] = JC-1 mitochondrial signal, unstimulated MM1S myeloma – cell-based, JC-1 fluorescence, 24 h, 100 nL compound, profiling panel (AID 1170); details: MM1S mitochondrial potential, higher = more signal; further: test concentration not given here
[10] = resazurin metabolic signal in A549 cells – cell-based, resazurin fluorescence, 24 h, PK04 Diversity Set, profiling panel (AID 1171); details: A549 viability, higher = more signal, called active from +8 up or from −8 down; further: test concentration not given here
[11] = resazurin metabolic signal in HepG2 cells – cell-based, resazurin fluorescence, 24 h, PK04 Diversity Set, profiling panel (AID 1172); details: HepG2 viability, higher = more signal; further: test concentration not given here
[12] = budding yeast growth changes without added modifier – OD600, strain BY4716, 24 h, basal condition, primary screen (AID 1173); details: S. cerevisiae BY4716 growth, OD600, 24 h; higher = more signal, called active from +8 up or from −8 down
[13] = viability profiling in MM1S myeloma cells – cell-based, resazurin fluorescence, basal, 24 h, PK04 Diversity Set, profiling panel (AID 1174); details: higher = more signal, called active from +8 up or from −8 down; further: test concentration not given here
[14] = target: Dihydroorotate dehydrogenase (quinone), mitochondrial (Plasmodium falciparum (isolate 3D7)) (UniProt Q08210); assay: inhibition of P. falciparum DHODH – biochemical, C-terminal His tag, absorbance 600 nm, primary screen (AID 1175); details: PfDHODH enzyme, DCIP absorbance 600 nm; higher = more signal, called active from +8 up or from −8 down;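 further: recombinant parasite enzyme with a five histidine tag at its C terminus; test concentration not given here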
[15] = inhibition of PAO1 biofilm formation – strain PAO1, LB-PBS medium, absorbance 600 nm, primary screen (AID 1176); further: test concentration not given here; details: P. aeruginosa PAO1 growth/biofilm, A600, 12 h; higher = more signal
[16] = growth modulation of vineyard yeast isolate – strain RM11-1a, OD600, basal, 24 h, primary screen (AID 1177);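 further: cultures grown under basal conditions with no added stressor; test concentration not given here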; details: S. cerevisiae RM11-1a growth, OD600, 24 h; higher = more signal, called active from +8 up or from −8 down
[17] = growth of efflux-deficient E. coli DRC39 – strain DRC39, OD650, 24 h, E. coli filamentation inducers, primary screen (AID 1178);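 further: growth measured as culture turbidity by optical density at 650 nm; test concentration not given here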; details: E. coli DRC39 acrAB, higher = more signal, called active from +8 up or from −8 down
[18] = growth of efflux-deficient E. coli DRC39 – strain DRC39, OD650, 48 h, E. coli filamentation inducers, primary screen (AID 1179);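 further: screen aims at cell division blockers that make cells filament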; details: E. coli DRC39 delta-acrAB growth, higher = more signal, called active from +8 up or from −8 down
[19] = viability profiling in RPMI8226 myeloma cells – cell-based, resazurin fluorescence, basal, 24 h, PK04 Diversity Set, profiling panel (AID 1180); details: higher = more signal;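 further: RPMI8826 multiple myeloma cell line at 5000 cells per well; test concentration not given here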
[20] = target: E3 ubiquitin-protein ligase XIAP (Homo sapiens) (UniProt P98170); assay: small molecules binding XIAP protein – biophysical, small-molecule microarray, fluorescence 635 nm, primary screen (AID 1181); details: higher = more signal;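 further: score merges 667 nm emission and signal to noise over triplicate slides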
E3 ubiquitin-protein ligase XIAP (Homo sapiens), sequence (P98170 whole entry, looked up): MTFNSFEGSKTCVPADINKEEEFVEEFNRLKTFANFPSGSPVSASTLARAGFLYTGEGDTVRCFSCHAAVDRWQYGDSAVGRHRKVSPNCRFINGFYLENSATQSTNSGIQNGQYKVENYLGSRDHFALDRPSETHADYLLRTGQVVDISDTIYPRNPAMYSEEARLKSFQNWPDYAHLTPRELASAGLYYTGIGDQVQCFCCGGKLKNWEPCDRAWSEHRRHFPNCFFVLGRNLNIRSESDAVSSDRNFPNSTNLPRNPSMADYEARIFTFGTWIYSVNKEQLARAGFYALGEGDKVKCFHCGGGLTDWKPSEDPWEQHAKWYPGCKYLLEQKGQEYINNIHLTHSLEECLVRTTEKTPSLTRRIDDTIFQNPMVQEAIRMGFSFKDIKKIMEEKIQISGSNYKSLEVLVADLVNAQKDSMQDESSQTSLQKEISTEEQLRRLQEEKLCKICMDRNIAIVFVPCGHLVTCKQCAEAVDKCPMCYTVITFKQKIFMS

Dihydroorotate dehydrogenase (quinone), mitochondrial (Plasmodium falciparum (isolate 3D7)), sequence (Q08210 whole entry, looked up): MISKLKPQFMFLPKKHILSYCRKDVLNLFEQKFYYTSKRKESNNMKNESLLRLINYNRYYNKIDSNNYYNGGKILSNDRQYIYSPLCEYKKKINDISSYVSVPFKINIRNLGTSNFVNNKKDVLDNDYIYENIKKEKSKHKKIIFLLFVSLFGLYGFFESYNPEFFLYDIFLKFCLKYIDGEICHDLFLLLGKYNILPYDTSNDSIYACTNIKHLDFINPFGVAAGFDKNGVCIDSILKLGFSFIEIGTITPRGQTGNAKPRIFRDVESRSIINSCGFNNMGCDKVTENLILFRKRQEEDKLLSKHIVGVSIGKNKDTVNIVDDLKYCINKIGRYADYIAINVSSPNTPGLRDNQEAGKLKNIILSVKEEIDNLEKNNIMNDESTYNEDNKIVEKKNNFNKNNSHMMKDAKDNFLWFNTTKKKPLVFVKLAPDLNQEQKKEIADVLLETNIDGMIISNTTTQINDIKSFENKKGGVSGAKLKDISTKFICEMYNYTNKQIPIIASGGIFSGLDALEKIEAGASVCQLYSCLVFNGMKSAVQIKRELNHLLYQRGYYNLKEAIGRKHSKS

SMILES	z-score [1]	z-score [2]	z-score [3]	z-score [4]	z-score [5]	z-score [6]	z-score [7]	z-score [8]	z-score [9]	z-score [10]	z-score [11]	z-score [12]	z-score [13]	composite z-score [14]	z-score [15]	z-score [16]	z-score [17]	z-score [18]	z-score [19]	composite z-score [20]
O=C1N(CCS(=O)(=O)c2ccccc2)Cc2ccccc2[C@@H]2OC(c3ccc(OCCCO)cc3)=N[C@]12CCS(=O)(=O)c1ccccc1	1.35	0.859	0.345	-0.635	-1	-1.65	1.72 (inactive)	-0.933	-1.01	0.409 (inactive)	0.638	1.6 (inactive)	0.298 (inactive)	0.324 (inactive)	1.71 (inactive)	2.85 (inactive)	0.958 (inactive)	0.31 (inactive)	-0.458	-0.0062
CC(C)[C@H]1NC(=O)[C@@]23C(=O)N[C@@H](Cc4ccccc4)C2[C@H](C)[C@@]2(C)O[C@H]2C3/C=C/C/C=C\CNC(=O)[C@H](Cc2ccccc2)NC1=O (stereo not given in full)	0.716	-0.144	0.42	-1.08	-1.39	0.5	-0.769 (inactive)	-0.132	0.623	-0.739 (inactive)	-0.875	-0.516 (inactive)	-0.504 (inactive)	-0.141 (inactive)	-0.377 (inactive)	-0.472 (inactive)	-0.0953 (inactive)	-1.2 (inactive)	-1.26	-0.288
COc1ccc([Si](C)(C)[C@H]2[C@H](CC(=O)N3Cc4ccccc4C[C@H]3CO)O[C@@]3(C(=O)N(Cc4ccc(N5C(=O)c6cccc7cccc5c67)cc4)c4ccccc43)[C@@H]2C)cc1	-0.0678	0.314	0.898	-0.769	-0.874	2.5	-0.178 (inactive)	-1.22	-0.862	0.0918 (inactive)	0.716	0.21 (inactive)	-2 (inactive)	-0.934 (inactive)	1.13 (inactive)	1.77 (inactive)	0.929 (inactive)	0.472 (inactive)	-0.737	-0.063
CN(C)C(=O)[C@@]1(Cc2ccccc2N=[N+]=[N-])N=C(c2ccc(OCCCO)cc2)O[C@H]1c1ccccc1	-1.85	0.574	-0.954	-2.99	-3.67	0.517	0.0738 (inactive)	-1.25	-1.67	-2.2 (inactive)	0.329	-1.23 (inactive)	-3.18 (inactive)	0.346 (inactive)	0.274 (inactive)	0.751 (inactive)	-0.105 (inactive)	-1.1 (inactive)	-3.04	0.102
COCCCNC(=O)[C@@H]1c2ccccc2C(=O)N(C2Cc3ccccc3C2)[C@H]1c1ccc(CO)cc1	1.12	0.275	0.165	0.155	0.261	2.94	-0.17 (inactive)	0.217	0.494	0.58 (inactive)	-0.138	-0.483 (inactive)	0.354 (inactive)	-0.774 (inactive)	0.388 (inactive)	-0.344 (inactive)	0.722 (inactive)	0.468 (inactive)	0.653	-0.169
O=C1OCC=C[C@H]2OC34C=CCN(c5ccc6ccccc6c5)C(=O)[C@H]3N(CCCCCO)C(=O)[C@@H]4[C@@H]12 (stereo not given in full)	-0.381	-0.0217	-1.08	0.589	0.0725	-0.913	-0.436 (inactive)	-0.0765	0.313	-1.01 (inactive)	-0.658	-0.459 (inactive)	-0.818 (inactive)	0.28 (inactive)	-0.634 (inactive)	0.176 (inactive)	-1.19 (inactive)	-1.3 (inactive)	-0.887	-0.0286
COC(=O)[C@@]1(Cc2ccc(F)cc2)[C@H]2c3cc(C(=O)N(C)C)n(Cc4c(CO)[nH]cc(C)c4=O)c3C[C@H]2CN1C(=O)c1ccccc1	-0.108	0.837	-0.554	-1.33	-0.372	-0.3	-0.91 (inactive)	-0.00352	-0.895	-1.42 (inactive)	-1.03	0.966 (inactive)	-1.72 (inactive)	-0.244 (inactive)	1.79 (inactive)	0.986 (inactive)	-0.0892 (inactive)	-1.36 (inactive)	-0.932	0.0153
O=C1O[C@H](c2ccccc2)[C@H](c2ccccc2)N2[C@H]1[C@@H](C(=O)N1CCCCCCC1)[C@]1(C(=O)Nc3ccc(C#CC4(O)CCCCCC4)cc31)[C@H]2c1ccc(O)cc1	0.792	-0.597	1.68	-0.845	-1.59	-0.806	0.212 (inactive)	-0.613	-0.515	0.0109 (inactive)	0.114	-0.101 (inactive)	-0.5 (inactive)	0.0579 (inactive)	0.875 (inactive)	0.74 (inactive)	0.799 (inactive)	0.163 (inactive)	0.295	0.322
